# Experimental data taken from the supplement of paper PMC8728848.
# This is one part of a sample in which the strongest signals are shown more often than they occur.
# B1: EEA (Euonymus europaeus) (protein)
# chain: MASTIIATGPTYRVYCRAAPNYNMIVGKGVAFLAPIDETNELQYWYKDDTYSYIKDEAGLPAFSLVNKATGLTLKHSNHHPVPVKLVTYNPNVVDESVLWSQADDRGDGYSAIRSLTNPASHLEAAPLNDWSYNGAIIMGGVWIDAYNQQWKIEPHTG
# Experiments:
# Test in all cases: glycan array binding signal (z-score within array); higher = stronger binding
# Conditions in all cases: glycan notation: IUPAC condensed, linker removed
# [1] = target: Fuc(a1-2)Gal(b1-4)[Fuc(a1-3)]GlcNAc(b1-3)GalNAc
# Method in brief: (§1)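 Arrays were curated from the Consortium for Functional Glycomics database, 3228 in total, and kept only where the protein sequence was available. Binding is expressed as a within-array Z-score. This score was averaged across arrays of the same protein sequence at different concentrations or buffers and across linkers, and negative values can be read as non-binding.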
# [2] = target: Fuc(a1-2)[Gal(a1-3)]Gal(b1-3)GlcNAc
# Method in brief: as §1
# [3] = target: Fuc(a1-2)[Gal(a1-3)]Gal(b1-3)GlcNAc(b1-2)Man(a1-3)[Fuc(a1-2)[Gal(a1-3)]Gal(b1-3)GlcNAc(b1-2)Man(a1-6)]Man(b1-4)GlcNAc(b1-4)GlcNAc
# Method in brief: as §1
# [4] = target: Fuc(a1-2)[Gal(a1-3)]Gal(b1-3)GlcNAc(b1-2)Man(a1-3)[Fuc(a1-2)[Gal(a1-3)]Gal(b1-3)GlcNAc(b1-2)Man(a1-6)]Man(b1-4)GlcNAc(b1-4)[Fuc(a1-6)]GlcNAc
# Method in brief: as §1
# [5] = target: Fuc(a1-2)[Gal(a1-3)]Gal(b1-3)GlcNAc(b1-6)GalNAc
# Method in brief: as §1
# [6] = target: Fuc(a1-2)[Gal(a1-3)]Gal(b1-4)Glc
# Method in brief: as §1
# [7] = target: Fuc(a1-2)[Gal(a1-3)]Gal(b1-4)GlcNAc
# Method in brief: as §1
# [8] = target: Fuc(a1-2)[Gal(a1-3)]Gal(b1-4)GlcNAc(b1-2)Man
# Method in brief: as §1
# [9] = target: Fuc(a1-2)[Gal(a1-3)]Gal(b1-4)GlcNAc(b1-2)Man(a1-3)[Fuc(a1-2)[Gal(a1-3)]Gal(b1-4)GlcNAc(b1-2)Man(a1-6)]Man(b1-4)GlcNAc(b1-4)GlcNAc
# Method in brief: as §1
# [10] = target: Fuc(a1-2)[Gal(a1-3)]Gal(b1-4)GlcNAc(b1-2)Man(a1-3)[Fuc(a1-2)[Gal(a1-3)]Gal(b1-4)GlcNAc(b1-2)Man(a1-6)]Man(b1-4)GlcNAc(b1-4)[Fuc(a1-6)]GlcNAc
# Method in brief: as §1
# [11] = target: Fuc(a1-2)[Gal(a1-3)]Gal(b1-4)GlcNAc(b1-3)GalNAc
# Method in brief: as §1
# [12] = target: Fuc(a1-2)[Gal(a1-3)]Gal(b1-4)GlcNAc(b1-6)GalNAc
# Method in brief: as §1
# [13] = target: Fuc(a1-2)[Gal(a1-3)]Gal(b1-4)[Fuc(a1-3)]GlcNAc
# Method in brief: as §1
# [14] = target: Fuc(a1-3)[Gal(b1-4)]GlcNAc(b1-2)Man(a1-3)[Fuc(a1-3)[Gal(b1-4)]GlcNAc(b1-2)Man(a1-6)]Man(b1-4)GlcNAc(b1-4)GlcNAc
# Method in brief: as §1
# [15] = target: Fuc(a1-3)[Gal(b1-4)]GlcNAc(b1-3)Gal(b1-3)[Fuc(a1-4)]GlcNAc
# Method in brief: as §1
# [16] = target: Fuc(a1-3)[Gal(b1-4)]GlcNAc(b1-3)Gal(b1-4)[Fuc(a1-3)]GlcNAc(b1-3)Gal(b1-4)[Fuc(a1-3)]GlcNAc
# Method in brief: as §1
# [17] = target: Fuc(a1-3)[Gal(b1-4)]GlcNAc(b1-6)GalNAc
# Method in brief: as §1
# [18] = target: Fuc(a1-3)[Gal3S(b1-4)]GlcNAc6S
# Method in brief: as §1
# [19] = target: Gal(a1-3)Fuc(a1-2)Gal(b1-4)GlcNAc(b1-3)[Gal(a1-3)Fuc(a1-2)Gal(b1-4)GlcNAc(b1-6)]GalNAc
# Method in brief: as §1
# [20] = target: Gal(b1-3)GlcNAc(b1-2)Man(a1-3)[Gal(b1-3)GlcNAc(b1-2)Man(a1-6)]Man(b1-4)GlcNAc(b1-4)GlcNAc
# Method in brief: as §1
# [21] = target: Gal(b1-3)GlcNAc(b1-3)Gal(b1-4)GlcNAc(b1-3)Gal(b1-4)GlcNAc(b1-2)[Gal(b1-3)GlcNAc(b1-3)Gal(b1-4)GlcNAc(b1-3)Gal(b1-4)GlcNAc(b1-6)]Man(a1-6)[Gal(b1-3)GlcNAc(b1-3)Gal(b1-4)GlcNAc(b1-3)Gal(b1-4)GlcNAc(b1-2)Man(a1-3)]Man(b1-4)GlcNAc(b1-4)[Fuc(a1-6)]GlcNAc
# Method in brief: as §1
# [22] = target: Gal(b1-4)GlcNAc(b1-2)Man(a1-3)Man(b1-4)GlcNAc(b1-4)GlcNAc
# Method in brief: as §1
# [23] = target: Gal(b1-4)GlcNAc(b1-2)Man(a1-3)[GlcNAc(b1-2)Man(a1-6)]Man(b1-4)GlcNAc(b1-4)GlcNAc
# Method in brief: as §1
# [24] = target: Gal(b1-4)GlcNAc(b1-2)[Gal(b1-4)GlcNAc(b1-4)]Man(a1-3)[Gal(b1-4)GlcNAc(b1-2)Man(a1-6)]Man(b1-4)GlcNAc(b1-4)GlcNAc
# Method in brief: as §1
# [25] = target: Gal(b1-4)GlcNAc(b1-3)Gal(b1-3)GalNAc
# Method in brief: as §1
# [26] = target: Gal(b1-4)GlcNAc(b1-3)Gal(b1-3)GlcNAc
# Method in brief: as §1
# [27] = target: Gal(b1-4)GlcNAc(b1-3)Gal(b1-4)Glc
# Method in brief: as §1
# [28] = target: Gal(b1-4)GlcNAc(b1-3)Gal(b1-4)GlcNAc(b1-3)Gal(b1-4)GlcNAc(b1-2)Man(a1-3)[Gal(b1-4)GlcNAc(b1-3)Gal(b1-4)GlcNAc(b1-3)Gal(b1-4)GlcNAc(b1-2)Man(a1-6)]Man(b1-4)GlcNAc(b1-4)[Fuc(a1-6)]GlcNAc
# Method in brief: as §1
binder,measurement,setting,value
B1,glycan array binding signal (z-score),[1],0.023
same,glycan array binding signal (z-score),[2],5.83
same,glycan array binding signal (z-score),[3],5.22
same,glycan array binding signal (z-score),[4],3.76
same,glycan array binding signal (z-score),[5],3.77
same,glycan array binding signal (z-score),[6],4.49
same,glycan array binding signal (z-score),[7],6.17
same,glycan array binding signal (z-score),[8],3.94
same,glycan array binding signal (z-score),[9],11.4
same,glycan array binding signal (z-score),[10],5.12
same,glycan array binding signal (z-score),[11],4.01
same,glycan array binding signal (z-score),[12],-0.195
same,glycan array binding signal (z-score),[13],-0.181
same,glycan array binding signal (z-score),[14],-0.21
same,glycan array binding signal (z-score),[15],-0.169
same,glycan array binding signal (z-score),[16],-0.252
same,glycan array binding signal (z-score),[17],-0.124
same,glycan array binding signal (z-score),[18],-0.209
same,glycan array binding signal (z-score),[19],4.66
same,glycan array binding signal (z-score),[20],-0.157
same,glycan array binding signal (z-score),[21],-0.049
same,glycan array binding signal (z-score),[22],-0.282
same,glycan array binding signal (z-score),[23],-0.235
same,glycan array binding signal (z-score),[24],-0.173
same,glycan array binding signal (z-score),[25],-0.23
same,glycan array binding signal (z-score),[26],-0.101
same,glycan array binding signal (z-score),[27],-0.156
same,glycan array binding signal (z-score),[28],-0.144
